For orientation: inhibition means the relative decrease from the control value, in per cent.

Where “and” joins values, the source holds several entries; their conditions need not be identical. Equal values may be shown once. The campaign covered roughly 260,000 compounds. About 1,500 (0.58%) were called active. About 5% were inconclusive and are not listed.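 Rule for the calls: active = inhibition above a set limit at one or more doses, reproduced on every date tested; inconclusive = results disagree between test dates, or hit never tested in dose response; inactive = the rest.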 Not all results are given here. Entries with a potency or affinity are not part of this list.

The target of the experiment is Virion infectivity factor (Human immunodeficiency virus type 1 group M subtype B (isolate BH10)) + Virion infectivity factor (Human immunodeficiency virus type 1 group M subtype B (isolate BRU/LAI)) + Virion infectivity factor (Human immunodeficiency virus type 1 group M subtype B (isolate PCV12)) + Virion infectivity factor (Human immunodeficiency virus type 1 group M subtype B (isolate HXB2)) + DNA dC->dU-editing enzyme APOBEC-3G (Homo sapiens) (UniProt P69720+P69721+P69722+P69723+Q9HC16). Put plainly: HIV-1 Vif–A3G interaction blockers – biochemical, TR-FRET, GST-Vif 1-94, biotin-A3G peptide, dose response retest, primary screen (AID 1117319).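 Note: Vif residues 1-94 fused to GST binding biotinylated APOBEC3G peptide 110-148; 0% = full assay without inhibitor and 100% = GST in place of GST-Vif.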 The following applies: TR-FRET GST-Vif / biotin-A3G peptide binding; stronger effect = higher value.
In the case of `O=C(CSc1nnc(CCCO)n1-c1ccccc1)Nc1nccs1`, the inhibition was -0.69% (inactive). Under `CCOc1cc(CNCCO)cc(Br)c1OCc1ccc(Cl)cc1` stands -0.39% (inactive); under `Nc1cc(=O)nc(SCC(=O)Nc2ccccc2Cl)n1-c1ccccc1`, -1.2% (inactive); under `Cc1ncsc1CCSc1nc2ccccc2c(=O)n1C`, -1.02% (inactive).

As for `COc1cc(OC)cc(C(=O)Nc2cccnc2)c1`, the inhibition was 7.36% (inactive). Turning to `COc1ccc(S(=O)CC(=O)Nc2ccccc2Cl)cc1` (stereo not given), the inhibition was -2.59% (inactive). Consider `CCN(CC)c1ccc(C=Nc2cc(C)cc(C)c2)c(O)c1`, for which the inhibition is 9.03% (inactive). For `CCN(CC)c1ccc(C=Nc2ccccc2)c(O)c1`, the inhibition was 29.3% (inactive). Consider `CCN(CC)c1ccc(C=Nc2ccc(C#N)cc2)c(O)c1`, for which the inhibition is -0.77% (inactive). For `CCN(CC)c1ccc(C=Nc2ccccc2C)c(O)c1` the value was -5.2% (inactive); for `COc1nnc(-c2ccc(C)c(S(=O)(=O)NC(C)C)c2)c2ccccc12`, -9.93% (inactive); for `COc1ccc(C2=NC(CO)(CO)CO2)cc1`, -8.98% (inactive). For the compound `O=C(Nc1ccc(S(=O)(=O)N2CCCC2)cc1)c1cc(=O)c2ccccc2o1`, the inhibition was -4.62% (inactive).

Consider `CN(C)CC(=O)N1c2ccccc2Sc2ccc(Cl)cc21`, for which the inhibition was 3.03% (inactive). For `O=C(CN1CCCc2ccccc21)NCCc1ccc(Cl)cc1` the value was 32.1% (inactive).

On to `COc1ccc(CCNC(=O)CN2CCOc3ccccc32)cc1OC`, for which the inhibition is 2.79% (inactive). For `NC1=CC(=O)C(=O)c2ccccc21` the value was 6.05% (inactive). With `O=C1C=C(Nc2ccccc2)c2ccccc2C1=O`, the inhibition is 2.25% (inactive).

On to `COc1cc(NC(=O)CS(=O)(=O)c2ccccc2)cc(OC)c1OC`, for which the inhibition was -4.34% (inactive). As for `COc1cc(-c2nnc(NC(=O)CS(=O)(=O)c3ccc(C)cc3)o2)cc(OC)c1OC`, the inhibition was -0.69% (inactive). As to `O=[N+]([O-])c1cccnc1N1CCN(c2ccc(F)cc2)CC1`, the inhibition was -1.42% (inactive). For `COCCCC1CCN(Cc2cn[nH]c2-c2cc(OC)c(OC)c(OC)c2)CC1` the value was -14.3% (inactive); for `COC(=O)c1ccc(COc2ccccc2/C=N/Nc2cccc(C(=O)O)c2)cc1`, 9.8% (inactive).

As to `CSc1ccc(/C=N/Nc2ccc(Cl)c(C(=O)O)c2)cc1`, the inhibition is 14.3% (inactive).

As to `O=C(O)c1cccc(N/N=C/c2ccc(OC(F)(F)F)cc2)c1`, the inhibition is 0.25% (inactive). `O=C(O)c1cccc(N/N=C/c2ccc(-c3ccccc3)cc2)c1`: the inhibition was 6.67% (inactive). Consider `CN(C)S(=O)(=O)N1CCc2ccccc21`, for which the inhibition is 28.1% (inactive). On to `Cc1cc(OCCn2cnc3ccccc3c2=O)ccc1[N+](=O)[O-]`, for which the inhibition is 3.47% (inactive).

For `COc1ccc(S(=O)(=O)/N=C2/C=CC(=O)C(C)=C2C)cc1`, the inhibition was 9.79% (inactive).

For the compound `CCc1ccc(S(=O)(=O)ON2C(=O)c3ccccc3C2=O)cc1`, the inhibition was 5.83% (inactive). On to `CCc1ccc(S(=O)(=O)/N=C2\C=C(NS(=O)(=O)c3ccccc3)C(=O)c3ccccc32)cc1`, for which the inhibition was 16% (inactive). `O=S(=O)(N=C1C=CC(=NS(=O)(=O)c2ccccc2)c2ccccc21)c1ccccc1`: the inhibition was 14.1% (inactive). Take `Cc1ccc(CNC(=O)CSc2nc(N3CCCCC3)nc(N3CCCCC3)n2)cc1`: the inhibition is 4.78% (inactive). Take `COc1ccc(Nc2nc(OC)nc(N3CCOCC3)n2)cc1`: the inhibition was -3.38% (inactive). Consider `CC1=C(C(=O)OC2CCCCC2)C(c2cccs2)n2c(nc3ccccc32)N1` (stereo not given), for which the inhibition was -7.41% (inactive). Under `CN1CCc2cc3c(c4c2[C@H]1[C@H](O)c1ccccc1-4)OCO3` stands 9.65% (inactive); under `CN1CCc2ccccc2C1C1CCNCC1` (stereo not given), 25.2% (inactive); under `CCN(CC)CCn1c2c(c(SCC(=O)NCc3ccccc3)nc1=O)CCCC2`, 6.08% (inactive). Consider `O=C(NCCCN1CCN(CCCNC(=O)c2cccc([N+](=O)[O-])c2)CC1)c1cccc([N+](=O)[O-])c1`, for which the inhibition was 1.34% (inactive).

`Cc1nn(C)cc1/C=N/NC(=S)Nc1ccccc1`: the inhibition was 0.96% (inactive). With `C/C(N)=C(/C#N)C(=O)CSc1n[nH]c(-c2ccccc2Br)n1`, the inhibition is 10.4% (inactive) and -7.5% (inactive). Consider `CCOC(=O)c1ccccc1NC(=O)[C@@H]1CCCN1C(=O)OC(C)(C)C`, for which the inhibition was 3.12% (inactive).

For `CCN1C(=O)c2ccc(C(=O)NCc3ccc4c(c3)OCO4)cc2C1=O`, the inhibition was -10.4% (inactive).

Take `Cc1cc(C(F)(F)F)n2ncc(C(=O)O)c2n1`: the inhibition is -3.78% (inactive).

For the compound `Cc1cc(C(F)(F)F)n2nc(C)c(-c3ccc(Cl)cc3)c2n1`, the inhibition is -0.47% (inactive).

Consider `CC(C)(C)C1=NN=C2c3ccccc3C(=O)C21` (stereo not given), for which the inhibition was 6.1% (inactive).

For `COCOCCn1cc(CN2CCS(=O)(=O)N(Cc3ccc(-c4ccc(Cl)cc4)cc3)C(C)C2=O)nn1` (stereo not given), the inhibition is 1.6% (inactive). With `CCOC(=O)c1cc(C)n(-c2c(C)n(C)n(-c3ccccc3)c2=O)c1C`, the inhibition is 2.99% (inactive). With `Cc1cc(C(=O)CC#N)c(C)n1-c1c(C)n(C)n(-c2ccccc2)c1=O`, the inhibition was 3.73% (inactive). Consider `Cc1onc(-c2ccccc2Cl)c1C(=O)O/N=C(\N)c1ccccc1`, for which the inhibition was -3.35% (inactive). Consider `COc1ccc2c(=O)c3c(=O)n(Cc4ccco4)c(C(C)C)nc3oc2c1`, for which the inhibition was -5.33% (inactive). For the compound `COc1ccc2c(=O)c3c(=O)n(Cc4ccco4)c(-c4ccco4)nc3oc2c1`, the inhibition is 6.47% (inactive). Consider `COc1ccc2c(=O)c3c(=O)n(Cc4ccco4)c(-c4ccc(C)cc4)nc3oc2c1`, for which the inhibition was -32.5% (inactive). With `COc1ccc2c(=O)c3c(=O)n(Cc4ccco4)c(-c4ccccc4)nc3oc2c1`, the inhibition is -5.44% (inactive). Under `O=C(O)CCS(=O)(=O)Cc1ccccc1Cl` stands 3.96% (inactive); under `CC(C)OC(=O)C1C(=O)CC(C)(O)C(C(=O)OC(C)C)C1c1ccccc1` (stereo not given), -5.49% (inactive); under `O=C(N/N=C/c1c[nH]c2ccccc12)c1ccc([N+](=O)[O-])cc1Cl`, 2.78% (inactive). Consider `CCCCC(=O)NC(=S)Nc1ccccc1N1CCCCC1`, for which the inhibition is 1.96% (inactive).

Take `Cc1nc(SCC(=O)c2ccc(F)c(F)c2)[nH]c(=O)c1Oc1ccc(F)cc1`: the inhibition was -1.47% (inactive). For `Cc1cc(N2C(=O)C(O)=C(C(=O)c3ccco3)C2c2ccc(O)cc2)no1` (stereo not given), the inhibition is -5.88% (inactive). On to `COc1cc(C2C(C(=O)c3ccc(C)o3)=C(O)C(=O)N2c2cc(C)on2)cc(Br)c1O` (stereo not given), for which the inhibition was 19.3% (inactive). As for `COC(=O)c1ccc(COc2nc(C)cc(C)c2C#N)o1`, the inhibition was 2.74% (inactive). For `CCN(CC)S(=O)(=O)c1ccc(N2CCOCC2)c(NC(=O)CCC2CCCCC2)c1`, the inhibition is -9.59% (inactive). `COc1ccc(N2CCN(C(=O)CSc3ccccc3)CC2)cc1`: the inhibition was 30.3% (inactive). For the compound `O=C(c1ccccc1C(=O)N1CCN(c2ccccc2)CC1)N1CCN(c2ccccc2)CC1`, the inhibition was 3.97% (inactive).

Consider `Cc1occc1-c1nnc(SCC(=O)N2CCN(c3ccc(F)cc3)CC2)n1C`, for which the inhibition was 8.11% (inactive). For `CCn1c(SCC(=O)N2CCN(c3ccccc3)CC2)nnc1-c1ccoc1C` the value was 7.37% (inactive). With `O=C(O)c1ccccc1C(=O)N1CCN(c2ccccc2)CC1`, the inhibition is 3.73% (inactive).

Consider `O=C(CCSc1ccccc1)N1CCN(c2ccccc2)CC1`, for which the inhibition was -3.65% (inactive). `CCc1nn2c(=O)cc(COc3ccc(/C=C4\C(=N)N5N=C(CC(C)C)SC5=NC4=O)cc3)nc2s1`: the inhibition is 9.59% (inactive).

`COc1ccc(OC)c(C2C(C(=O)c3cccs3)=C(O)C(=O)N2CCN(C)C)c1` (stereo not given): the inhibition was 0.56% (inactive). With `CN1CCN(CCCNC(=O)c2ccc(/C=C3/Sc4ccccc4N(Cc4cccc(Cl)c4)C3=O)cc2)CC1`, the inhibition was 2.32% (inactive). Under `O=C(C1=C[C@H](c2ccc(Br)cc2)C[C@H](OCc2ccc(CO)cc2)O1)N1CCOCC1` stands 15.5% (inactive); under `Clc1ncc2[nH]cnc2n1`, 1.24% (inactive). With `COc1ccc(NC2CC(=O)N(CCc3ccccc3)C2=O)cc1` (stereo not given), the inhibition is 25.7% (inactive). In the case of `COc1cccc(NC2CC(=O)N(CCc3ccccc3)C2=O)c1` (stereo not given), the inhibition was 1.52% (inactive).

`Nc1ccccc1C(=O)/C=C/c1ccc2c(c1)OCO2`: the inhibition is 3.13% (inactive).

As to `Cc1ccc(C(=O)C=Cc2ccc3c(c2)OCO3)c(C)c1`, the inhibition was 0.22% (inactive).

With `O=C(/C=C/c1ccccc1)c1cc(Br)ccc(=O)c1O`, the inhibition is 24.6% (inactive).

Turning to `O=C(/C=C/c1ccc(F)cc1)c1cc(Br)ccc1O`, the inhibition was -1.23% (inactive). For `COC(=O)/C=C/c1ccc2c(c1)OCO2`, the inhibition is 4.78% (inactive). With `O=C(/C=C/c1ccc2c(c1)OCO2)c1ccc(O)cc1O`, the inhibition was 8.42% (inactive). With `COC(=O)c1ccccc1NC(=O)CSc1nnc(COc2cccc(OC)c2)n1C`, the inhibition is 0.63% (inactive). For `COc1ccc(CNC(=O)CSc2ncnc3ccccc23)cc1OC` the value was -8.65% (inactive); for `COc1ccc(N2CCN(CC(=O)Nc3ccc(SC(F)F)cc3)CC2)cc1`, 27.3% (inactive); for `N#Cc1c(NC(=S)NC(=O)Cc2cccs2)sc2c1CCCCC2`, 12.2% (inactive).

With `COc1ccccc1N1CCN(C(=O)COc2ccc(S(=O)(=O)NC(C)C)cc2)CC1`, the inhibition is 0.75% (inactive). Take `O=C(O)COc1ccccc1-c1ccccc1`: the inhibition was -0.72% (inactive).

For the compound `CN1CCC(N(C)C(=O)COc2ccccc2Cl)CC1`, the inhibition was -7.89% (inactive).

Turning to `N#Cc1ccc(C(=O)NC2CCCc3ccccc32)cc1` (stereo not given), the inhibition is 5.64% (inactive). In the case of `Cc1cn([C@H]2C[C@H](O)[C@@H](CNCc3ccc(F)c(N4CCOCC4)c3)O2)c(=O)[nH]c1=O`, the inhibition was -0.24% (inactive). Regarding `CC(=O)Nc1ccccc1NC(=O)COc1cccc2ccccc12`, the inhibition is -3.58% (inactive).

`COc1ccc(CCN=Cc2c(C)[nH]n(-c3ccc([N+](=O)[O-])cc3)c2=O)cc1OC`: the inhibition is 3.12% (inactive).

Consider `Cc1ccc(S(=O)(=O)Nc2cccc(-n3cnnn3)c2)cc1`, for which the inhibition is -12.1% (inactive). Turning to `CC(=O)Nc1ccc(S(=O)(=O)Nc2cccc(-n3cnnn3)c2)cc1`, the inhibition is -3.6% (inactive).

The record behind these values is PubChem BioAssay AID1117319 (Southern Research Institute, 2015).
